The whole screen tested about 48,000 compounds, of which about 13,000 (27%) showed an effect of 50% or more. The list shows a part of the results.
system: Wolbachia pipientis; assay: Anti-Wolbachia Cell-Based Screen; type: functional; design: scale not given: in the data most compounds retested in dose-response had high values; settings: 5 µM

| Structure (SMILES) | Percent Effect [%] |
| --- | --- |
| Cc1nn(C)c(N(C)C)c1CNCc1cccnc1N1CCOCC1 | 75.62 |
| Cc1cccnc1C(Cc1ccsc1)NC(=O)Cn1cccnc1=O (configuration not stated) | 151.6 |
| CC1(c2ccccc2)CCCN(Cc2cncn2C2CCCC2)C1 (configuration not stated) | -2.034 |
| Cc1nn(C)cc1-c1ccnc(N(C)Cc2noc(C(C)C)n2)n1 | 1.029 |
| COCCn1cnnc1CN(C)c1nc(N)nc2c1CCCC2 | 15.13 |
| Cc1ccc(N2C[C@H]3OCC[C@H]3[C@H](C(=O)NCc3ccco3)C2)nn1 | 0.2496 |
| CC(C)N1CCN(CCn2cnc3c(F)cccc3c2=O)CC1 | -1.52 |
| c1cnnc(N2CCCC2CNCc2noc(C3CC3)n2)c1 (configuration not stated) | 124.8 |
| Cc1nccn1-c1ccc(=O)n(CCNC(=O)Cc2ccccc2)n1 | 251.7 |
| COC(C)(C)C(=O)N[C@H]1CN(c2ncccc2C(N)=O)C[C@@H]1C(C)C | 2.672 |
| OC[C@@H]1CCCN1Cc1cn(C2CCN(C3CCCC3)CC2)nn1 | -5.2 |
| CNC(=O)c1cc(-n2ccnc2-c2cnc(N(C)C)nc2)ccc1OC | -13 |
| N#Cc1ncn(CCC(=O)Nc2ccccc2F)n1 | 141.3 |
| CCCSCC(=O)N1CCN(c2ccc(OC)cc2)CC1C (configuration not stated) | 15.77 |
| CN1CC(Oc2ccccc2)=NC(SCC(=O)Nc2ccccc2Cl)=N1 | 15.6 |
| CC(=O)N1CCN(C(=O)CN2CCN(c3cccc(C)c3)CC2)CC1 | 4.87 |
| CCN(CC)C(=O)c1ccc(Cl)c(NC(=O)c2cnc(C)cn2)c1 | 101.4 |
| CN1CCC2(CC1)CN(C(=O)c1cccc3cccnc13)CCN2C | -18.03 |
| Cc1cc(CN(C)C(=O)NC2CCCN(c3ncccn3)C2)no1 (configuration not stated) | -2.323 |

| Structure (SMILES) | Percent Effect [%] |
| --- | --- |
| COCCCNc1c(-c2ccc(Cl)cc2)c(=O)c1=O | 75.4 |
| C=C(C)CN(CC)C(=O)Nc1ccccc1CN(C)C(C)=O | 4.408 |
| Cc1cccc(OC2CCN(c3ccc(C#N)cn3)CC2)n1 | -50.95 |
| O=C(c1ccco1)N1CCC(n2nc(-c3ccco3)ccc2=O)CC1 | 74.86 |
| CN1CCC/C1=N\S(=O)(=O)c1ccc(NC(=O)c2ccsc2)cc1 | 106.5 |
| CSCCc1c(-c2ccccc2)ncn1CC(C)(C)N1CCCC1 | -6.465 |
| CO[C@@H]1CN(c2ccccc2)S(=O)(=O)[C@@]12CCN(CC1CC1)C2 | 88.1 |
| Cc1ccc(C(=O)N2CCCc3c(c(=O)n(C)n3C)C2)o1 | -7.196 |
| COCCN(Cc1ccncc1)C(=O)C1COc2c(cccc2OC)C1 (configuration not stated) | 4.804 |
| CCc1nc(CN2CCCN(C(=O)c3cncnc3C)CC2)cs1 | 14.37 |
| CCn1cnnc1CNC(=O)NC(C)c1cccs1 (configuration not stated) | 5.383 |
| COc1nc2ccccc2cc1C1CC(=O)Nc2n[nH]c(C3CCC3)c21 (configuration not stated) | 94.97 |
| CC(C)C1CN(C(=O)c2ccc(C(N)=O)cc2)CCS1 (configuration not stated) | 0.1325 |
| CSCC(=O)N1CCC(c2nccn2Cc2cscn2)CC1 | -14.72 |
| CN(C)S(=O)(=O)N1C[C@@H]2CC[C@H](C1)N(Cc1ccc3nsnc3c1)C2 | 4.433 |
| COc1cccc(CNC(=O)c2nc3c(o2)CN(C(=O)N(C)C)C3)c1 | -21.04 |
| COCC1CN(Cc2csc(C)n2)Cc2nccn2C1.O=C(O)C(F)(F)F (configuration not stated) | -4.637 |
| CNC(=O)CS(=O)(=O)Cc1coc(-c2ccc(OC)cc2)n1 | -17.74 |

Reference: ChEMBL document CHEMBL3988442, “University of Dundee, Small-Polar-MMV Screening Library” (2021)
